# Measured values as given in PubChem BioAssay.
# The source made the active and inactive calls.
# Legend:
# [1] = A549 cell viability effects, profiling panel, calcein-AM fluorescence, 48 h, basal (AID 1162); details: higher = more signal
# [2] = adipocyte viability effects, profiling panel, cell-based, 3T3-L1 adipocytes, calcein-AM fluorescence, 48 h, basal (AID 1163); details: 3T3-L1 adipocytes viability, higher = more signal
# [3] = HepG2 cell viability effects, profiling panel, calcein-AM fluorescence, 48 h, basal (AID 1164); details: higher = more signal
# [4] = MM1S cell viability effects, profiling panel, calcein-AM fluorescence, 48 h, basal (AID 1165); details: higher = more signal;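 further: viability of MM1S multiple myeloma cells under basal unstimulated conditions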
# [5] = basal RPMI8226 viability, no added stimulus, profiling panel, cell-based, calcein-AM fluorescence, 48 h, PK04 Diversity Set (AID 1166); details: RPMI8226 myeloma viability, higher = more signal;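 further: cells grown under basal conditions without added stimulus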
# [6] = basal HepG2 mitochondrial membrane potential changes, profiling panel, cell-based, JC-1 fluorescence, 24 h, 100 nL compound (AID 1167); details: higher = more signal
# [7] = basal 3T3-L1 adipocyte mitochondrial potential changes, profiling panel, cell-based, JC-1 fluorescence, 3T3-L1 adipocytes, 24 h, 100 nL compound (AID 1168); details: JC-1 mitochondrial fluorescence, higher = more signal, called active from +8 up or from −8 down
# [8] = basal RPMI8226 mitochondrial membrane potential changes, profiling panel, cell-based, JC-1 fluorescence, 24 h, 100 nL compound (AID 1169); details: RPMI8226 myeloma, JC-1 mitochondrial potential fluorescence, higher = more signal
# [9] = basal MM1S mitochondrial membrane potential changes, profiling panel, cell-based, JC-1 fluorescence, 24 h, 100 nL compound (AID 1170); details: higher = more signal
# [10] = A549 lung cancer cell viability effects, profiling panel, resazurin fluorescence, 24 h, PK04 Diversity Set (AID 1171); details: higher = more signal, called active from +8 up or from −8 down
# Further: test concentration not given here.
Structure (SMILES),z-score [1],z-score [2],z-score [3],z-score [4],z-score [5],z-score [6],z-score [7],z-score [8],z-score [9],z-score [10]
COCC(=C=CC[C@@H](O)c1ccccc1OCCO)C[C@@H](O)c1cc(Cl)cc(Cl)c1O,0.14,-0.407,0.0467,-3.32,-3.44,-2.21,-1.69 (inactive),-0.881,-1.15,-0.106 (inactive)
Cc1ccc(S[C@]2(C(=O)NCCN3CCOCC3)CC(=O)N(Cc3ccccc3Cl)[C@@H]2c2ccc(CO)cc2)cc1,0.263,1.03,-0.0334,0.368,-1.77,0.482,-0.41 (inactive),-0.168,-1.17,1.05 (inactive)
COc1cc2c(cc1O)C=[N+](Cc1cccc(OC(F)(F)F)c1)CC2,1.45,0.0197,1.2,1.25,0.346,1.01,0.0547 (inactive),0.145,-0.471,-1.68 (inactive)
O=C1O[C@H](c2ccccc2)[C@H](c2ccccc2)N2[C@H]1[C@@H](C(=O)O)[C@]1(C(=O)Nc3ccc(C#CC4=CCCCC4)cc31)[C@H]2c1ccccc1OCCO,-0.986,-1.21,-4.28,-3.3,-4.21,-3.56,1.39 (inactive),-0.935,-1.68,-1.84 (inactive)
CCCCc1cn(C[C@H](Cc2ccccc2)NC(=O)N[C@H](CO)CCc2oc(C(C)=O)c(C(=O)OC)c2C(=O)OC)nn1,-0.601,0.813,0.132,0.787,-1.22,0.173,0.273 (inactive),0.24,1,-0.571 (inactive)
COc1ccc([Si](C)(C)[C@H]2[C@H](CCO)O[C@@]3(C(=O)N(C)c4c(Br)cc(C)cc43)[C@@H]2C)cc1,-4.21,-1.8,-4.77,-2.69,-4.31,-2.21,0.343 (inactive),-1.05,-2.29,-6.97 (inactive)
C=CCOC(=O)[C@H]1[C@@H]2C(=O)O[C@@H](c3ccccc3)[C@@H](c3ccccc3)N2[C@@H](c2ccc(OCCOC(=O)[C@@H]3C[C@@H]4C(=O)N[C@@H](CCCC[N+](C)(C)C)C(=O)N4[C@@H]3c3ccc(O)cc3)cc2)[C@]12C(=O)Nc1ccccc12,1.23,1.53,-0.265,-1.07,0.95,-1.37,0.396 (inactive),-0.923,-0.504,1.19 (inactive)
C=CC[C@]1(C(=O)N2CCCCC2)N=C(c2ccc(OCCCO)cc2)O[C@H]1c1ccccc1,0.396,0.0234,-0.426,-2.35,-1.35,0.53,-0.0613 (inactive),-1.16,0.447,2.72 (inactive)
CO[C@H]1O[C@H](CO)[C@@H](OC(=O)Nc2ccc(Br)cc2)[C@H](OC(=O)c2cc3ccccc3[nH]2)[C@H]1OC(=O)c1cc2ccccc2[nH]1,-2.49,0.266,-2.58,-3.23,-3.2,-2.38,2.37 (inactive),-0.589,-0.634,-5.8 (inactive)
[N-]=[N+]=NCc1ccccc1C[C@]1(C(=O)N2CCOCC2)N=C(c2ccc(OCCCO)cc2)O[C@H]1c1ccccc1N=[N+]=[N-],-1.37,1.97,-0.956,-1.28,-3.42,0.665,-0.817 (inactive),-1.1,-1.47,-0.678 (inactive)
COc1ccc(CCN2C(=O)[C@@]3(Cc4ccccc42)c2ccccc2C(=O)N(Cc2ccccc2C(F)(F)F)[C@H]3c2ccc(CO)cc2)cc1,-0.306,0.885,-0.863,0.122,-1.57,-0.739,-0.753 (inactive),0.923,-1.59,0.639 (inactive)
C[C@@]1([C@@H](NC(=O)c2ccccc2)c2ccc(-c3ccccc3)cc2)C[C@H]1C1CCCCC1,-1.35,-0.502,-0.687,-0.646,-1.28,-0.964,-1.22 (inactive),0.318,-0.308,-1.2 (inactive)
C=CC[C@]1(C(=O)NCCCOC)N=C(c2ccc(OCCCO)cc2)O[C@H]1c1ccccc1N=[N+]=[N-],-0.707,0.346,0.0592,-1.78,-1.47,0.111,1.06 (inactive),-0.68,-0.114,0.393 (inactive)
C=CCC(OC(C)=O)[C@@H]1[C@@H](N(Cc2cccc3ccccc23)C(=O)c2ccc(-c3ccccc3)cc2)c2cc(OCCCO)ccc2N1C(=O)Cc1ccc(OC)cc1 (stereo not given in full),1.29,1.66,0.68,-0.169,0.516,2.05,0.324 (inactive),-0.217,-0.179,1.54 (inactive)
CCOC(=O)C[C@H]1[C@H](OC(=O)c2cc3ccccc3oc2=O)[C@@H](NC(=O)Cc2ccc(OC)cc2)c2cc(OCCCO)ccc2N1C(=O)c1ccccc1,-0.172,2.17,-0.56,-0.0168,-0.606,-0.412,-0.111 (inactive),-0.135,-0.244,-0.714 (inactive)
CC[C@@H]1C=C(C(=O)O)[C@H](c2ccco2)N1S(=O)(=O)c1ccc(C)cc1,-0.364,-0.538,0.186,-0.019,-0.29,-0.0247,-1.25 (inactive),0.604,-1.26,-0.68 (inactive)
O=C(C1N=C(c2ccc(OCCCO)cc2)N(c2ccccc2)O1)N1CCOCC1 (stereo not given),0.895,0.349,0.0818,0.932,1.22,0.0222,0.645 (inactive),-1.06,-1.05,0.298 (inactive)
C=CCNC(=O)[C@@H]1[C@H]2C(=O)O[C@H](c3ccccc3)[C@H](c3ccccc3)N2[C@H](c2ccc(OCCO)cc2)[C@@]12C(=O)Nc1ccc(C#Cc3ccc(OC)cc3)cc12,-0.717,1.82,-0.969,-0.891,-1.86,-1.12,1.05 (inactive),-0.592,-0.913,-1.03 (inactive)
CCOC(=O)C[C@H]1[C@H](OC(=O)Cc2ccc3c(c2)OCO3)[C@@H](NC(=O)c2ccc(-c3ccccc3)cc2)c2cc(OCCCO)ccc2N1C(=O)c1ccc2ccccc2n1,1.8,2.75,1.65,0.218,-0.472,2.72,0.61 (inactive),-0.233,-0.903,0.562 (inactive)
CCCCCN1CC=CC23O[C@@H]4/C=C\CCCOC(=O)C4[C@H]2C(=O)N(C(CO)C(C)C)[C@@H]3C1=O (stereo not given in full),-0.436,0.737,-1.05,0.693,0.108,-0.335,-0.0791 (inactive),0.0204,-0.407,0.534 (inactive)
COCC(=C=CC[C@H](O)c1ccccc1OCCO)C[C@H](O)c1cc(Cl)cc(Cl)c1O,-2.79,-4.68,-2.64,-2.93,-3.02,-0.775,1.66 (inactive),-0.57,-1.88,-3.06 (inactive)
COc1ccc(C(=O)Nc2cccc(CN3C(=O)[C@]4(O[C@H](CCO)[C@@H]([Si](C)(C)c5ccc(OC)cc5)[C@@H]4C)c4ccccc43)c2)cc1,-4.13,-0.564,-4.73,-2.78,-4.35,-2.23,-1.37 (inactive),-0.73,-1.96,-6.33 (inactive)
CCOC(=O)C[C@H]1[C@H](OC(=O)Cc2ccc3c(c2)OCO3)[C@@H](NC(=O)c2ccc3ccccc3c2)c2cc(OCCCO)ccc2N1C(=O)c1ccccc1,1.38,-0.377,0.778,-0.41,-0.377,1.27,1.14 (inactive),0.621,-0.334,0.859 (inactive)
CN(C)C(=O)[C@@]1(Cc2ccccc2CN=[N+]=[N-])N=C(c2ccc(OCCCO)cc2)O[C@H]1c1ccccc1,-0.62,-0.476,-1.18,-3.03,-3.94,-0.807,-0.215 (inactive),-0.988,-2.52,-0.325 (inactive)
O=C(NCc1ccccc1)[C@@]1(Cc2ccccc2)N=C(c2ccc(OCCCO)cc2)O[C@H]1c1ccccc1,-2.86,0.967,-2.26,-1.42,-3.32,1.19,-0.357 (inactive),-1.02,-1.55,-0.331 (inactive)
C=CCOC(=O)[C@H]1[C@@H]2C(=O)O[C@@H](c3ccccc3)[C@@H](c3ccccc3)N2[C@@H](c2ccc(OCCOC(=O)[C@@H]3C[C@@H]4C(=O)N[C@@H](CCCCN(C)C)C(=O)N4[C@@H]3c3ccc(O)cc3)cc2)[C@]12C(=O)Nc1ccc(I)cc12,-0.508,-0.523,-0.222,-0.397,-0.449,-1.65,0.832 (inactive),-0.7,-1.6,0.183 (inactive)
COc1ccc([Si](C)(C)[C@@H]2[C@@H](CC(=O)N3Cc4ccccc4C[C@H]3CO)O[C@]3(C(=O)N(C)c4c(Br)cc(C)cc43)[C@H]2C)cc1,-0.721,0.181,-3.73,-2.66,-4.35,0.634,0.596 (inactive),-0.976,-2.23,-1.18 (inactive)
COCCOC(=O)N1C(=O)[C@@]2(c3cc(C#CCCO)ccc31)[C@H](c1ccc(OCCO)cc1)N1[C@H](c3ccccc3)[C@H](c3ccccc3)OC(=O)[C@H]1[C@@H]2C(=O)N1CCN(c2ncccn2)CC1,0.559,0.344,0.479,-1.32,-0.713,0.503,-0.138 (inactive),-0.41,-1.19,0.253 (inactive)
